From PubChem BioAssay
Calls of active or inactive are those of the source.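 How the source made its calls: active means fluorescence ratio normalized to control raised more than 50% in primary screen plus both repeat runs; inactive means the rest.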

Each molecule was assayed on TRPC4 beta (transient receptor potential cation channel C4), mouse (assay: TRPC4 cation channel opening, retest – cell-based, Fluo4 calcium, HEK293 TRPC4beta/mu-opioid, duplicates, 10 µM, confirmation (AID 2426;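 on activation: percent rise of integrated ratio over buffer wells lacking compound which define 0%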)). Details: Fluo4 calcium fluorescence, at 10 µM; active compounds read high.

outcome, inactive:
CN1CCN(S(=O)(=O)c2ccc(Br)c3ccccc23)CC1
CC(C)(C)C(=O)NCCCc1nc2ccccc2n1CCCOc1ccc(Cl)cc1
O=[N+]([O-])c1ccc(S(=O)(=O)NCCCc2ccccc2)cc1
CC(=O)c1ccc(OCC(O)CN2CCN(S(=O)(=O)c3c(C)cc(C)cc3C)CC2)cc1 (stereo unspecified)
CC(=O)c1ccc(N2CCN(c3ccc(S(=O)(=O)NCCCN(C)C)cc3[N+](=O)[O-])CC2)cc1
C=CCn1c(SCCN2CCCCC2)nc2c1c(=O)[nH]c(=O)n2C
CCCN(C(=O)COC(=O)C12CCC(=O)N1c1ccccc1S2)c1c(N)n(Cc2ccccc2)c(=O)[nH]c1=O (stereo unspecified)
Cc1cc(C(=O)CN2C(=O)C(=O)N(CC(C)C)C2=O)c(C)n1-c1ccccc1F
C/C(=N\NC(=O)COc1ccc(C)cc1C(C)C)c1ccc(-n2ccnc2)cc1
COc1cc(/C=C2\C(=O)ON=C2c2ccccc2)cc(Cl)c1O
CN(CC(=O)Nc1ccc(F)cc1)C(=O)COC(=O)C1CCN(c2ccc(C(F)(F)F)cn2)CC1
CCCN(CCC)CCCNC(=O)c1cc2c(=O)n(C)c3ccccc3c2n1C
COc1ccccc1CC(=O)N1CCN(S(=O)(=O)c2ccccc2)CC1
O=C(COc1ccccc1)NC1CCCCCCC1
O=C(CC1C(=O)NCCN1C(=O)Nc1ccccc1)Nc1cc(Cl)cc(Cl)c1 (stereo unspecified)

activation, active:
CCN(CC)c1ccc(CNc2nc3ccccc3n2CCN2CCCCC2)cc1 109%
